D2 PAM-1 = Beta-Arrestin HTS for Positive Allosteric Modulators of the Human D2 Dopamine Receptor: Potentiators | AID 624464, 2012 | potentiation, % (test concentration not listed) | hit rate 0.23% among 360,000 | D(2) dopamine receptor (Homo sapiens), P14416 | DiscoveRx D2 beta-arrestin cells, luminescence, 90 min; 100% = 57 uM dopamine signal; in the data active means potentiation above about 50%; inconclusive means mostly about 30% to 49%
Target sequence (P14416 whole entry, looked up): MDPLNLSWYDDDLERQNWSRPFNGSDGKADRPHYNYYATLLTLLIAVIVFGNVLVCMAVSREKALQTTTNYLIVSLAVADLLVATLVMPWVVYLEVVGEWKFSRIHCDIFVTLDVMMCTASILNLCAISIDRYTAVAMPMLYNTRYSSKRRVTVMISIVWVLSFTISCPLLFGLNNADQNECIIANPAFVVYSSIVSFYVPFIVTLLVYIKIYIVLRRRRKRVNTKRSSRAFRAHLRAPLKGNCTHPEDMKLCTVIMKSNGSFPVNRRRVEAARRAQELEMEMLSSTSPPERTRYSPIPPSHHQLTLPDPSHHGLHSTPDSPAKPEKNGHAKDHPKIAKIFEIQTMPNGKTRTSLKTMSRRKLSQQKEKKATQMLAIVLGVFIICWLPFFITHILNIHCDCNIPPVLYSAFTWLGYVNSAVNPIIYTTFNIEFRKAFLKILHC
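PathHunter D2 cells, attached overnight at 37 deg C, received compound in DMSO plus dopamine at EC20 (50 nM final) for 90 min at 37 deg C. Beta-arrestin recruitment was read as luminescence after 1 h with detection reagent at ambient temperature.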
D2 PAM-2 = HTS Assay for Positive Allosteric Modulators of the Human D2 Dopamine Receptor: Primary Screen for Potentiators | HEK293 T-REx D2, calcium flux, EC20 dopamine potentiation | potentiation, % at 10 µM | hit rate 0.34% among 340,000 | D(2) dopamine receptor (Homo sapiens), P14416;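 active means potentiation over 3 SD above the plate norm, cut at about 30% in these data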; further: 0% is about no effect
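Potentiation of an EC20 dopamine calcium response measured kinetically over 180 s, after a preceding 180 s compound-only read flagging agonists. Cells: inducible Hek293 Trex D2 line, 4000/well, cultured overnight at 30 C before dye loading.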
D2 antag = HTS Assay for Allosteric Antagonists of the Human D2 Dopamine Receptor: Primary Screen for Antagonists; HEK293 TREx D2 cells, calcium flux, dopamine EC80; inhibition, % at 10 µM; hit rate 2% among 340,000; AID 485344, 2010; in the data active means inhibition above about 30%; inactive means below that, where a call was filed; further: 0% is about no effect
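Cells plated overnight at 30 C with tetracycline; no-wash calcium dye, 30–90 min RT; 10 s baseline; compound pinned; 180 s read; EC80 dopamine added; another 180 s read.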
D2 ag-1 = Beta-Arrestin HTS for Positive Allosteric Modulators of the Human D2 Dopamine Receptor: Agonists | D(2) dopamine receptor (Homo sapiens), P14416 | DiscoveRx PathHunter D2 beta-arrestin, luminescence, 90 min; 100% = 57 uM dopamine signal | activation, % (no concentration beside the values) | hit rate 0.084% among 360,000; in the data active means activation above about 40%; inconclusive means between about 15% and that limit
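Agonist mode: compounds alone added to overnight-plated D2 PathHunter cells for 90 min at 37 C, with 57 uM final dopamine (EC100) defining full response. Beta-arrestin recruitment detected by chemiluminescent reagent, read after 1 h at ambient temperature.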
LDHA block = qHTS assay for inhibitors of human lactate dehydrogenase | L-lactate dehydrogenase A chain (Homo sapiens), P00338 | purified LDHA, NADH/diaphorase-resazurin fluorescence; active compounds read low | activity change, % (values are at about 110 or 230 µM) | hit rate 0.15% among 480,000 | AID 1347041, 2019; in the data active means activity change below about -30%; inconclusive means mostly about -25% to -30%;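 further: plate controls were DMSO wells for no effect and wells without enzyme for full effect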
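Enzyme activity of human lactate dehydrogenase 5 (2 nM; 0.06 mM NADH, 0.2 mM pyruvate, 5 min, RT) is measured via a resazurin/diaphorase fluorescence readout of residual NADH.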
D2 ag-2 = HTS Assay for Allosteric Agonists of the Human D2 Dopamine Receptor: Primary Screen for Agonists; D(2) dopamine receptor (Homo sapiens), P14416; HEK293 T-REx D2 cells, calcium flux agonist mode; activation, % at 2 µM; hit rate 0.53% among 340,000; AID 485358, 2010;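 active means activation over 3 SD above normal in the single-dose calcium agonist read, cut at about 30% in these data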; further: 0% is about no effect
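In this primary screen, compounds producing a positive calcium signal within 180 s of addition to tetracycline-induced, force-coupled HEK293 Trex D2 cells are flagged; cells are dye-loaded with a no-wash calcium kit beforehand.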
* = called active by the depositor. The list is not random: actives were taken first. Their share in the collection is about 2.1%.

For CC(C)OCC(O)CN1CC2C[C@@H](C1)Cn1c2cccc1=O (stereo partly specified) the results were D2 PAM-1 4, D2 PAM-2 -14, D2 antag 42*, D2 ag-1 7, LDHA block 1 and D2 ag-2 23.
For O=C1CSC(c2ccc(Cl)cc2)c2cn[nH]c2N1 (stereo unspecified) the results were LDHA block -8.
Screening Cc1ccc(CN2CCN(Cc3ccc(F)cc3)CC2)cc1 returned LDHA block 9.
CCOc1ccc(N2C(=O)/C(=C\c3cccs3)C(=O)NC2=S)cc1 was read as D2 PAM-1 -26, D2 PAM-2 1, D2 antag -21, D2 ag-1 -6, LDHA block -9 and D2 ag-2 0.
CCOc1ccc(CN2CCN(C(=O)Cc3ccccc3)CC2)cc1 was read as D2 PAM-1 -21, D2 PAM-2 -3, D2 antag -14, D2 ag-1 -7, LDHA block -15 and D2 ag-2 1.
FC(F)(F)c1ccc2c(c1)N(CCCN1CCN(CCCl)CC1)c1ccccc1S2 was read as D2 PAM-1 -44, D2 PAM-2 -26, D2 antag 75*, D2 ag-1 -2, LDHA block -2 and D2 ag-2 1.
CC(C)(C)C(=O)NC(Sc1nccc(SC(NC(=O)C(C)(C)C)C(Cl)(Cl)Cl)n1)=C(Cl)Cl (stereo unspecified) was read as LDHA block 19.
O=S1(=O)N(CCN2CC=C(c3c[nH]c4cc(F)ccc34)CC2)c2cccc3c2N1CCC3 was read as D2 PAM-1 -20, D2 PAM-2 -25, D2 antag 64*, D2 ag-1 12, LDHA block -11 and D2 ag-2 2.
For CCCCn1c(NC(=O)c2ccc(Br)o2)c(C(=O)OCC)c2nc3ccccc3nc21 the results were D2 PAM-1 -14, D2 PAM-2 -16, D2 antag -5, D2 ag-1 -15, LDHA block 19 and D2 ag-2 37*.
Screening O=c1c2ccccc2nc(-c2ccco2)n1-c1nccs1 returned D2 PAM-1 -5, D2 PAM-2 0, D2 antag 30*, D2 ag-1 -3, LDHA block -7 and D2 ag-2 1.
For O=C(CSC1c2ccccc2Sc2ccccc21)Nc1ccc(C(=O)O)cc1 the results were LDHA block -3.
Screening Cc1ccnc(-n2c(-c3ccccc3)nc3ccccc3c2=O)c1 returned D2 PAM-1 -10, D2 PAM-2 16, D2 antag 33*, D2 ag-1 0, LDHA block -7 and D2 ag-2 0.
CCCCCCN1CCN(c2ccc(Cl)cc2)CC1 was read as D2 PAM-1 -23, D2 PAM-2 -27, D2 antag 51*, D2 ag-1 5, LDHA block -9 and D2 ag-2 0.
For COc1ccccc1CN1CCN(Cc2ccc(Cl)cc2)CC1 the results were D2 PAM-1 -23, D2 PAM-2 -24, D2 antag 76*, D2 ag-1 -1, LDHA block -34* and D2 ag-2 1.
Screening FC(F)Oc1ccc(CNCCc2c[nH]c3ccccc23)cc1 returned LDHA block -2.
Screening NC(=O)C1CCN(C(=O)c2cn(Cc3ccccc3)c3ccccc23)CC1 returned LDHA block -15.
`COc1ccc(N2C(=O)NC(=O)/C(=C\c3ccccc3[N+](=O)[O-])C2=O)cc1` gave D2 PAM-1 21, D2 PAM-2 12, D2 antag -8, D2 ag-1 2, LDHA block inconclusive and D2 ag-2 0.
`CCOc1ccc(N2C(=O)/C(=C/c3ccco3)C(=O)NC2=S)cc1` gave D2 PAM-1 -10, D2 PAM-2 7, D2 antag 15, D2 ag-1 0, LDHA block -37* and D2 ag-2 -1.
Screening N#Cc1ccc(CN2CCC(c3c[nH]c4ccccc34)CC2)cc1 returned LDHA block 1.
COc1ccc(CNCCc2cccc(Cl)c2)cc1 was read as LDHA block 2.
CSCCC(c1nnnn1-c1ccc2c(c1)OCCO2)N1CCC(n2c(=O)[nH]c3ccccc32)CC1 (stereo unspecified) was read as D2 PAM-1 65*, D2 ag-1 4 and LDHA block -9.
`COc1ccccc1CN1CCN(C(=O)COc2ccc3ccccc3c2)CC1` gave D2 PAM-1 -28, D2 PAM-2 11, D2 antag -22, D2 ag-1 -6, LDHA block -4 and D2 ag-2 0.
`CC(N)Cc1ccc(N(C)C)cc1` (stereo unspecified) gave LDHA block -7.
`O=C(CSC1c2ccccc2Oc2ccccc21)Nc1ccccc1C(=O)O` gave LDHA block -17.
Screening OCCN1C2CCC1CC(O)(c1ccc(F)cc1)C2 (stereo unspecified) returned D2 PAM-1 -39, D2 PAM-2 -19, D2 antag 48*, D2 ag-1 -2, LDHA block -4 and D2 ag-2 1.
Cc1ccc(CN2CCN(Cc3ccccc3F)CC2)cc1 was read as D2 PAM-1 -21, D2 PAM-2 -15, D2 antag 39*, D2 ag-1 -4, LDHA block -35* and D2 ag-2 -1.
For COc1ccc(CN2CCN(Cc3ccccc3OC)CC2)cc1 the results were D2 PAM-1 -22, D2 PAM-2 1, D2 antag -5, D2 ag-1 -3, LDHA block -37* and D2 ag-2 0.
`Cc1[nH]c2ccccc2c1CCCNC1CCCCC1` gave D2 PAM-1 -30, D2 PAM-2 -26, D2 antag 39*, D2 ag-1 -8, LDHA block 0 and D2 ag-2 1.
CCOc1ccc(CNCCc2c[nH]c3ccccc23)cc1OC was read as LDHA block 6.
For CCCC(CCC)C(=O)OC[N+](C)(C)CCOC(=O)C(O)(c1ccccc1)C1CCCC1 (stereo unspecified) the results were D2 PAM-1 -11, D2 PAM-2 -4, D2 antag 39*, D2 ag-1 -5, LDHA block -1 and D2 ag-2 -1.
